Source: article PMC5540273 (PLoS ONE, 2017)
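Further: KINOMEscan kinase panel screen.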

The molecules below were run on CSNK2A1. Settings: concentration: 1 μM, replicates: in singlicate; n = 1.
For `COc1ccc(-n2cnc3c(N)ncnc32)cc1` [SKF-97236], the “%Inh” value was 12%.
For `COc1cc(Nc2nccc(N3CCC(NC(=O)C(C)c4ccc(Cl)cc4)C3)n2)cc(OC)c1OC` (stereo not shown) [GSK1379757], the “%Inh” value was 1%.
With `Cc1nn2c(=O)cc(N3CCOCC3)nc2n1Cc1cccc(Cl)c1Cl` [GSK2342769] the “%Inh” value was 16%.
For `COc1ccc(-c2cc3c(C)nc(N)nc3n([C@H]3CC[C@H](O)CC3)c2=O)cn1`, the “%Inh” value was 0%.
In the case of `COc1cc2ncn(-c3cc(OCc4ccncc4)c(C(N)=O)s3)c2cc1OC` [GSK336313], the “%Inh” value is reported as 2%.
In the case of `COc1cc(Nc2nccc(N3CCC(NC(=O)C4COc5ccccc5O4)C3)n2)cc(OC)c1OC` (stereo not shown) [GSK1379761], the “%Inh” value is reported as 0%.
In the case of `Nc1ncnc2c1ncn2-c1cccc(F)c1` [SKF-97560], the “%Inh” value is reported as 28%.
In the case of `CCC(=O)c1c(-c2ccccc2)c2cc(Cl)ccc2c(=O)n1Cc1cc(C(=O)NC2CC2)n(C)n1`, the “%Inh” value is reported as 0%.
With `Nc1n[nH]c2ncc(-c3ccccc3)cc12` [SB-517081] the “%Inh” value was 0%.
In the case of `Cc1nc(N(C)[C@H]2CN(C(=O)CC#N)CC[C@H]2C)c2cc[nH]c2n1`, the “%Inh” value is reported as 0%.
With `CC(C)(C)c1ccc(C(=O)Nc2cn3cc(-c4ccccc4)ccc3n2)cc1` the “%Inh” value was 15%.
For `FC(F)(F)c1ccc(-c2ncn(CCCN3CCOCC3)c2-c2ccncc2)cc1` [SB-217780], the “%Inh” value was 20%.
In the case of `O=C(Nc1n[nH]c2nc(-c3ccccc3)c(Cl)cc12)C1CC1` [SB-734909], the “%Inh” value is reported as 31%.
In the case of `COc1ccc(-c2cc3c(C)nc(N)nc3n([C@H]3CC[C@H](OCCO)CC3)c2=O)cn1`, the “%Inh” value is reported as 0%.
`Cc1ccc(-c2ccc3c(ccc4sc5c(c43)NC[C@@H](C)N=C5N(C)C)n2)cn1` was tested, and the “%Inh” value was 0%.
In the case of `Nc1n[nH]c2nnc(-c3ccccc3)c(-c3ccccc3)c12` [GW554060], the “%Inh” value is reported as 11%.
`CCC(=O)c1c(-c2ccccc2)c2cc(Cl)ccc2c(=O)n1Cc1ccc(C(=O)O)cc1` was tested, and the “%Inh” value was 0%.
With `CCS(=O)(=O)c1ccc(OC)c(Nc2ncc(-c3ccc(F)cc3)o2)c1.Cl` [GW591947] the “%Inh” value was 0%.
In the case of `CCS(=O)c1ccc(-c2coc3ccc(-c4nnc(C)o4)cc23)cc1` (stereo not shown), the “%Inh” value is reported as 21%.
In the case of `O=C(NCc1cccs1)c1cc(C(=O)c2c(Cl)cccc2Cl)c[nH]1` [GW823670], the “%Inh” value is reported as 0%.
With `COc1cccc(C2=C(N(C)c3ccccc3)C(=O)NC2=O)c1` [SB-334865] the “%Inh” value was 0%.
`OCCCNc1nccc(-c2c(-c3cccc(C(F)(F)F)c3)nn3cc(C(F)(F)F)ccc23)n1` [GW630813] was tested, and the “%Inh” value was 0%.
